Outcome and AC50 data for 20 compounds are collected here from PubChem BioAssay (EPA / NIEHS).

Results filed as inconclusive are left out. Calls of active or inactive are those of the source. How the source made its calls: active means hit-call score of the fitted dose curve at least 0.9, where 1 is the maximum; inconclusive means response in the unintended direction; inactive means score below 0.9.

Chain of guinea pig Leukotriene D4 Receptor (LTD4), CYSLTR1 (gene 100135514) (Q2NNR5 whole entry, looked up): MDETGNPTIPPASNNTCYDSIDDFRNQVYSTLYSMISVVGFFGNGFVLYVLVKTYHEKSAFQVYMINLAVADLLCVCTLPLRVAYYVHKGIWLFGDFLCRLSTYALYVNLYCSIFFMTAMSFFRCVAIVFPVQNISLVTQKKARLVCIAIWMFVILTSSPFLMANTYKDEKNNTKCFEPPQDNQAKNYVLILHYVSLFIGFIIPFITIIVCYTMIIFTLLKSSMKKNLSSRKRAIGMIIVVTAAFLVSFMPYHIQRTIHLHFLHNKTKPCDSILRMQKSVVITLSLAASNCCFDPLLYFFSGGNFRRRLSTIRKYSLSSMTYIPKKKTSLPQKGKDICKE

In the first assay the target is Adenosine receptor A1 (Bos taurus) (UniProt P28190). Kind of assay: NVS_GPCR_bAdoR_NonSelective: NovaScreen (NVS) G Protein-Coupled Receptor Assay for bovine Adenosine Receptor (AdoR), Non-selective Binding (AID 2283244). Summed up: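 Bovine striatal membranes, radioligand displacement binding, 1 h after dosing, filter-based scintillation counting. Screened in duplicate at 25 uM, then concentration-response up to 50 uM; loss of specific binding relative to DMSO.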
Chain of Adenosine receptor A1 (Bos taurus) (P28190 whole entry, looked up): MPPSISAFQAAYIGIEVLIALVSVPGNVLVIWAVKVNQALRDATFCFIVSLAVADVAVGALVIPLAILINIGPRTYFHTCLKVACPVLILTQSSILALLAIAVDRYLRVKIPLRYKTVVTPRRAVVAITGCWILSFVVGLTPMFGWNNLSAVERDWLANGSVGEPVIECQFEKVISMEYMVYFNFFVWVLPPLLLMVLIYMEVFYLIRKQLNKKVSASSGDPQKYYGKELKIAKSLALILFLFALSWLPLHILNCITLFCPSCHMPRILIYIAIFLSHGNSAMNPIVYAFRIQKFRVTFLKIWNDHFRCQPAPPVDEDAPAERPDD
Consider `COc1cc(S(=O)(=O)O)c(C)cc1N=Nc1c(O)ccc2cc(S(=O)(=O)O)ccc12`, for which the compound was classed as inactive.
Take `Nc1ccccc1N`: the AC50 was 9.16 µM (active).
With `Cc1ccc(N(C)C)cc1`, the compound was classed as inactive.
For the compound `O=c1c(O)c(-c2ccc(O)c(O)c2)oc2cc(O)cc(O)c12`, the AC50 was 0.89 µM (active).
As to `Oc1ccc2ccccc2c1N=Nc1ccccc1`, the half-maximal activity concentration (AC50) is 25 µM (active).
The same measure, in the same setting: the value for `Nc1ccc2c(c1)C(=O)c1ccccc1C2=O` was 25 µM (active).
Regarding `CCc1c(C(=O)NN2CCCCC2)nn(-c2ccc(Cl)cc2Cl)c1-c1ccc(Br)cc1`, the call was inactive.

Tested on in another assay: not listed separately
The assay is described as follows: NVS_GPCR_bNPY_NonSelective: NovaScreen (NVS) G Protein-Coupled Receptor Assay for bovine Neuropeptide Y (NPY) Receptor, Non-selective Binding (AID 2283245). Summed up:
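Bovine hippocampal membranes incubated 1 hour with radioligand and test chemical. Bound ligand measured by filter-based scintillation counting. Single-concentration screen at 25 uM in duplicate, then concentration-response up to 50 uM.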
Turning to `COc1ccc(S(=O)(=O)N2C(=O)[C@@](c3ccccc3OC)(N3C[C@H](O)C[C@H]3C(=O)N(C)C)c3cc(Cl)ccc32)c(OC)c1`, the call was inactive.
On the same count and under the same terms, the value for `CCCCCCOCCO` was “inactive”; that for `CCCCCCCCCCCC(=O)OC` was “inactive”.

Another assay relates to bovine Histamine 1 Receptor (H1), gene 281231. The assay is described as follows: NVS_GPCR_bH1: NovaScreen (NVS) G Protein-Coupled Receptor Assay for bovine Histamine 1 Receptor (H1) (AID 2283246). Summed up:
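Radioligand displacement on bovine cerebellar membranes, 1 h after dosing, filter-based scintillation read-out; loss of signal vs DMSO. Duplicate single-concentration screen at 25 uM, then concentration-response up to 50 uM for hits.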
As to `NC(=O)Cn1c(=O)cc(CCN2CCN(c3nccc4sccc34)CC2)c2ccc(F)cc21`, the concentration at half-maximal activity (AC50) is 0.777 µM (active).
As for `Nc1ccc2c(c1)C(=O)c1ccccc1C2=O`, the outcome was inactive.
On to `Cc1ccc(C(C)C)c(O)c1`, for which the compound was called inactive.
Turning to `C[C@]12C=CC(=O)C=C1CC[C@@H]1[C@@H]2C(=O)C[C@@]2(C)[C@H]1CC[C@]2(O)C(=O)CO`, the compound was called inactive.

Another assay concerns guinea pig Leukotriene B4 Receptor (LTB4), gene 100379538. Kind of assay: NVS_GPCR_gLTB4: NovaScreen (NVS) G Protein-Coupled Receptor Assay for guinea pig Leukotriene B4 Receptor (LTB4) (AID 2283247). In outline:
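Radioligand displacement on guinea pig spleen membranes, filter-based scintillation counting 2 h after dosing. Primary duplicate single point at 25 uM; hits over threshold (e.g. 30% inhibition) run in concentration-response up to 50 uM, DMSO baseline.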
Consider `COc1cc(S(=O)(=O)O)c(C)cc1N=Nc1c(O)ccc2cc(S(=O)(=O)O)ccc12`, for which the outcome was inactive.
With `CCCCC(CC)COC(=O)CC(C(=O)OCC(CC)CCCC)S(=O)(=O)O` (stereo not drawn), the AC50 was 6.15 µM (active).
With `C=CCc1ccc(O)c(OC)c1`, the result was inactive.
As for `CNC(=O)[C@H]1O[C@@H](n2cnc3c(NCc4cc(Cl)ccc4OCc4cc(C)no4)ncnc32)[C@H](O)[C@@H]1N`, the AC50 was 25 µM (active).
The same measure, in the same setting: the value for `Cc1oc(-c2ccccc2)nc1CCOc1cccc2c1ccn2CCC(=O)O` was 4.96 µM (active).
Turning to `COCCOC[C@H](CC1(C(=O)NC2CCC(C(=O)O)CC2)CCCC1)C(=O)Oc1ccc2c(c1)CCC2` (stereo partly drawn), the call was inactive.

The next assay addresses guinea pig Leukotriene D4 Receptor (LTD4), CYSLTR1 (gene 100135514) (UniProt Q2NNR5). Kind of assay: NVS_GPCR_gLTD4: NovaScreen (NVS) G Protein-Coupled Receptor Assay for guinea pig Leukotriene D4 Receptor (LTD4) (AID 2283248). Summed up:
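Radioligand displacement on guinea pig lung membranes, 1 h incubation, filtration and scintillation counting; DMSO as negative control. Duplicate 25 uM primary screen, then singleton concentration-response up to 50 uM.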
For `CCCCC(CC)COC(=O)CC(C(=O)OCC(CC)CCCC)S(=O)(=O)O` (stereo not drawn), the half-maximal activity concentration (AC50) was 16.1 µM (active).
On the same count and under the same terms, next, `CCCCCCCC=O`: 0.613 µM (active).
In the case of `COc1cc(-c2nc(NC(=O)c3cc4cc(C)cc(C)c4n3CC(=O)O)sc2CCC2CCCCC2)c(OC)cc1Cl`, the compound was classed as inactive.

A word on the AC50: it is the midpoint of the concentration-response curve, whichever way the signal moves.
